# Records with an inconclusive call do not appear. Where a call stands in place of a potency, no number is given. Active and inactive are the calls of the source. Unless noted, the call rests on the fitted dose curve.
# Experiments:
# [1] = Nuclear factor erythroid 2-related factor 2/antioxidant responsive element (Nrf2/ARE) small molecule agonists: qHTS cell viability counter screen in human keratinocytes (AID 1919968; active means well fitted curve in the direction sought with a large enough effect in the repeat runs; an effect the other way counts as inactive or inconclusive; further: nearly all actives have a fitted effect of over 55% in size; further: potency means the concentration at half of the fitted maximal effect); conditions: KeratinoSens HaCaT ARE cells viability, CellTiter-Fluor, 24 h; series mostly up to 92.4 µM
# Summary of the method: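 In human HaCaT keratinocytes stably expressing an ARE-driven luciferase, compound exposure lasted 23 h at 37 C under 5% CO2. Viable cells are quantified with a protease-based fluorogenic reagent (CellTiter-Fluor) read 1 h after addition.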
# [2] = Nuclear factor erythroid 2-related factor 2/antioxidant responsive element (Nrf2/ARE) small molecule agonists: luciferase reporter gene qHTS assay in human keratinocytes (AID 1919969); conditions: KeratinoSens HaCaT ARE-luciferase, luminescence, 24 h; series mostly up to 92.4 µM; further: nearly all actives have a fitted effect of over 35% in size; further: potency means the concentration at half of the fitted maximal effect
# [3] = target: Gonadotropin-releasing hormone receptor (Homo sapiens) (UniProt P30968); test: Human gonadotropin-releasing hormone receptor (GnRHR) small molecule agonists, calcium flux assay in GnRHR-HEK293 cells (AID 1920063); conditions: calcium flux fluorescence, agonist mode; series mostly up to 57.6 µM; further: nearly all actives have a fitted effect of over 35% in size
# Summary of the method: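 Intracellular calcium rise is the read-out: engineered human GnRHR HEK293 cells, dye-loaded, are exposed to DMSO-dissolved compounds and fluorescence at Ex/Em 480/540 is tracked for 3 min.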
# [4] = target: KiSS-1 receptor (Homo sapiens) (UniProt Q969F8); test: Human kisspeptin (KISS1R) small molecule agonists, calcium flux assay in KISS1R-HEK293 cells (AID 1920064; active means well fitted curve in the direction sought with a large enough effect in the repeat runs; an effect the other way counts as inactive or inconclusive); conditions: KISS1R-HEK293, calcium flux fluorescence, agonist; series mostly up to 76.8 µM
# Summary of the method: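 Concentration-response testing used 15 concentrations in triplicate on human KISS1R-expressing HEK293 cells. Calcium-dependent fluorescence (Ex/Em 480/540) was followed kinetically for 3 min after compound transfer.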
# [5] = G protein-coupled receptor (GPCR) small molecule agonists, calcium flux assay: HEK293 wild type cell line counter screen (AID 1920065); conditions: HEK293 WT calcium flux, fluorescence, agonist mode; series mostly up to 57.6 µM
# Summary of the method: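 Fluorescence intensity signals activation. After overnight (18 h) culture and a 1 h calcium dye load at 37 C, compounds are added by pin tool and the plate read at 480/540 nm for 3 min in 1 s steps.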
# [6] = p53 small molecule agonists, cell-based qHTS assay with rat liver microsomes (AID 1963578); conditions: HCT-116 p53RE-bla, beta-lactamase ratio, 16 h; series mostly up to 66 µM; further: potency means the concentration at half of the fitted maximal effect
# Summary of the method: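 Each plate received p53RE-bla cells, then compound, then rat liver microsomes and NADPH (both 0.5 mg/mL final). Plates were held 16 h at 37 C, and beta-lactamase activity was detected with LiveBLAzer over 2 h.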
# [7] = p53 small molecule agonists, cell-based qHTS assay with rat liver microsomes: qHTS cell viability counter screen (AID 1963580); conditions: p53RE-bla HCT-116 + rat microsomes, ATP viability, 16 h; series mostly up to 66 µM; further: nearly all actives have a fitted effect of over 45% in size
# Summary of the method: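 Cytotoxicity counter screen: intracellular ATP read by CellTiter-Glo luminescence in the p53 reporter wells. HCT-116 p53RE-bla cells were treated for 16 h at 37 C alongside rat liver microsomes and NADPH, each 0.5 mg/mL final.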
# [8] = p53 small molecule agonists, cell-based qHTS assay: qHTS cell viability counter screen (AID 1963581); conditions: p53RE-bla HCT-116 viability, ATP luminescence, 16 h; series mostly up to 66 µM; further: nearly all actives have a fitted effect of over 45% in size; further: potency means the concentration at half of the fitted maximal effect
# Summary of the method: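 Luminescence from CellTiter-Glo, reflecting ATP content, serves as the cytotoxicity measure; it is taken after the 2 h reporter substrate step in HCT-116 p53RE-bla cells dosed for 16 h at 37 C.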
# [9] = p53 small molecule agonists, cell-based qHTS assay (AID 1963582; active means well fitted activation curve with a large enough effect in the signal ratio in the repeat runs, not every such curve was filed as active; the % refers to the signal ratio); conditions: HCT-116 p53RE-bla reporter, beta-lactamase FRET ratio, 16 h; series mostly up to 66 µM
# Summary of the method: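 After plating, p53RE-bla cells sat 5 h in the incubator; compounds or DMSO vehicle were pinned in; a 16 h incubation at 37 C followed; FRET substrate was added and, 2 h later at RT, fluorescence was measured.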
# [10] = cAMP Responsive Elements (CRE) small molecule agonists, cell-based qHTS assay (AID 1963590); conditions: CRE-bla HEK293T, beta-lactamase FRET ratio, 3 h; series mostly up to 92.4 µM
# Summary of the method: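 Compound exposure lasted 3 h at 37 C/5% CO2 in CRE-bla HEK 293T cells grown in assay medium with 10% dialyzed FBS and 25 mM HEPES. Reporter signal came from LiveBLAzer B/G FRET substrate, 2 h, room temperature.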
# [11] = cAMP Responsive Elements (CRE) small molecule antagonists, cell-based qHTS assay (AID 1963591; active means well fitted inhibition curve with a large enough effect in the signal ratio in the repeat runs, not every such curve was filed as active; the % refers to the signal ratio; further: potency means the concentration at half of the fitted maximal effect); conditions: CRE-bla HEK293T, beta-lactamase FRET ratio; series mostly up to 92.4 µM
# Summary of the method: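 Stimulation used NKH477 at a final 0.25 uM for 3 h in compound-treated CRE-bla HEK293T cells, seeded 18 h beforehand. Reporter activity was measured with LiveBLAzer B/G FRET substrate after 2 h at room temperature.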
# [12] = target: Beta-2 adrenergic receptor (Homo sapiens) (UniProt P07550); test: Adrenergic beta2 receptor (ADRB2) small molecule antagonists, cell-based qHTS assay (AID 1963592); conditions: CHO-ADRB2 cells, isoproterenol-stimulated cAMP HTRF ratio, 0.5 h; series mostly up to 92.4 µM; further: nearly all actives have a fitted effect of over 50% in size
# Summary of the method: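 Assay format: CHO-ADRB2 cells, 18-20hr seeding at 37C/5% CO2, then compound plus 1nM isoproterenol agonist mix for 0.5hr RT. Homogeneous time-resolved fluorescence cAMP detection after 1hr, expressed as 665/615 nm ratio.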
# [13] = target: D(2) dopamine receptor (Homo sapiens) (UniProt P14416); test: Dopamine D2 receptor (DRD2) small molecule agonists, cell-based qHTS assay (AID 1963594); conditions: HEK293-DRD2 cAMP HTRF, agonist mode, 30 min; series mostly up to 92.4 µM; further: nearly all actives have a fitted effect of over 35% in size
# Summary of the method: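 cAMP accumulation in DRD2-HEK293 cells measured by HTRF after 1 h detection; compounds added 10 min before NKH477 (200nM […]) forskolin-analogue stimulation, 30 min at room temperature, with Ro20-1724 present at 0.1 mM final.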
# [14] = target: D(2) dopamine receptor (Homo sapiens) (UniProt P14416); test: Dopamine D2 receptor (DRD2) small molecule antagonists, cell-based qHTS assay (AID 1963595; active means well fitted inhibition curve with a large enough effect in the signal ratio in the repeat runs, with a control signal flat; the % refers to the signal ratio); conditions: HEK293-DRD2 cAMP HTRF antagonist mode; series mostly up to 92.4 µM
# Summary of the method: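 Antagonism was scored as restored cAMP in HEK293-DRD2 cells. These cells were stimulated with 200 nM NKH477 and 12 nM quinpirole for 30 min at room temperature, in the presence of 0.1 mM Ro20-1724.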
# [15] = p53 small molecule agonists, cell-based qHTS assay with human liver microsomes: qHTS cell viability counter screen (AID 1963579); conditions: p53RE-bla HCT-116 viability, ATP luminescence, 16 h, HLM; series mostly up to 66 µM; further: nearly all actives have a fitted effect of over 45% in size
# Summary of the method: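 Tox21 library compounds, delivered from DMSO stocks, were tested on p53RE-bla cells together with 0.5 mg/mL human liver microsomes and 0.5 mg/mL NADPH (final) over 16 h at 37 C; CellTiter-Glo luminescence served as the cytotoxicity measure.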
# [16] = target: 5-hydroxytryptamine receptor 2A (Homo sapiens) (UniProt P28223); test: 5-hydroxytryptamine receptor 2A (HTR2A) small molecule antagonists, cell-based qHTS assay (AID 1963586); conditions: HTR2A-CHO cells, DOI-induced calcium flux, fluorescence; series mostly up to 61.5 µM; further: nearly all actives have a fitted effect of over 45% in size
# Summary of the method: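 CHO cells stably expressing human HTR2A were plated for 18 h at 37 C, then loaded with calcium dye for 1 h. Compounds were preincubated 5 min at room temperature before DOI (4 nM solution) was added. Kinetic fluorescence was read for 3 min.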
# [17] = target: 5-hydroxytryptamine receptor 2A (Homo sapiens) (UniProt P28223); test: 5-hydroxytryptamine receptor 2A (HTR2A) small molecule agonists, cell-based qHTS assay (AID 1963587); conditions: HTR2A-CHO cells, calcium flux fluorescence, agonist mode; series mostly up to 76.8 µM; further: nearly all actives have a fitted effect of over 30% in size
# Summary of the method: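 Kinetic calcium-flux fluorescence (2 min, 1 sec intervals) after compound addition in agonist mode. HTR2A-CHO cells were cultured 18 h, then dye-loaded 1 h at 37 C.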
# [18] = target: Muscarinic acetylcholine receptor M1 (Homo sapiens) (UniProt P11229); test: Cholinergic receptor muscarinic 1 (CHRM1) small molecule antagonists, cell-based qHTS assay (AID 1963588); conditions: CHRM1-CHO antagonist mode, calcium flux fluorescence; series mostly up to 61.5 µM; further: nearly all actives have a fitted effect of over 40% in size; further: potency means the concentration at half of the fitted maximal effect
# Summary of the method: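 Compounds were tested at 15 concentrations in three independent runs. Dye-loaded CHRM1-CHO cells were exposed 5 min at room temperature before stimulation by acetylcholine added at 50nM. Intracellular calcium was read kinetically on FDSS for 3 min.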
# [19] = target: Muscarinic acetylcholine receptor M1 (Homo sapiens) (UniProt P11229); test: Cholinergic receptor muscarinic 1 (CHRM1) small molecule agonists, cell-based qHTS assay (AID 1963589); conditions: CHRM1-CHO cells, agonist mode, calcium flux fluorescence; series mostly up to 76.8 µM; further: nearly all actives have a fitted effect of over 35% in size
# Summary of the method: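 Fluorescent calcium dye reports M1 activation in stably transfected CHO cells. Compounds, 15 concentrations, added after 1 h dye loading at 37 C; kinetic reading at 1 sec intervals.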
# [20] = target: Beta-2 adrenergic receptor (Homo sapiens) (UniProt P07550); test: Adrenergic beta2 receptor (ADRB2) small molecule agonists, cell-based qHTS assay (AID 1963593); conditions: CHO-ADRB2 cells, cAMP HTRF, 30 min; series mostly up to 92.4 µM;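 further: CHO cells stably overexpressing human ADRB2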
# Summary of the method: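 CHO cells stably over-expressing ADRB2 were plated overnight at 37C, then dosed with compounds plus a stimulation mix containing 100uM IBMX and 25uM Ro-20-1724 for 0.5hr at room temperature. cAMP was measured by HTRF competition, 1hr.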
# D(2) dopamine receptor (Homo sapiens), sequence (P14416 whole entry, looked up): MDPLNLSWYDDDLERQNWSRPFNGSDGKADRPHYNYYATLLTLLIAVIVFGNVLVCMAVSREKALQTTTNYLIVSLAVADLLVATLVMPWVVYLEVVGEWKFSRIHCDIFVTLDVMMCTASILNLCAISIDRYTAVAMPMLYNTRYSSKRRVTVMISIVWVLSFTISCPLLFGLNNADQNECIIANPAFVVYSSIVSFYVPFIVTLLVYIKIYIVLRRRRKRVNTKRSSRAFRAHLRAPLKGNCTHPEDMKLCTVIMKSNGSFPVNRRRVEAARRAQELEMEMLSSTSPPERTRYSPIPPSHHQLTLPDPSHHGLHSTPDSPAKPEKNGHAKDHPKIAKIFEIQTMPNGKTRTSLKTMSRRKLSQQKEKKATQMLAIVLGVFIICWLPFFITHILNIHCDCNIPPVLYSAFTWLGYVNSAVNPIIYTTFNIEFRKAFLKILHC
# Muscarinic acetylcholine receptor M1 (Homo sapiens), sequence (P11229 whole entry, looked up): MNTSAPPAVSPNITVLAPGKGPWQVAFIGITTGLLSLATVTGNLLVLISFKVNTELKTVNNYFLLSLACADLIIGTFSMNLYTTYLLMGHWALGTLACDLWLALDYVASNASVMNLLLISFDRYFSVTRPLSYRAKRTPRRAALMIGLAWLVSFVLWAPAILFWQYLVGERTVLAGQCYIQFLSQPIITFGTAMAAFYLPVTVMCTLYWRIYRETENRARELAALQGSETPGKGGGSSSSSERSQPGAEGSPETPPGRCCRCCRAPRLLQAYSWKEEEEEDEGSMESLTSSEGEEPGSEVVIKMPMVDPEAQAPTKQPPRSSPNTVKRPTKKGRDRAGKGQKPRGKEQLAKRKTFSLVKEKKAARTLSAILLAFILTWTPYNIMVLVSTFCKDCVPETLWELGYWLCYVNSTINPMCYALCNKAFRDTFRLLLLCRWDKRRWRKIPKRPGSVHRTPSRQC
# Beta-2 adrenergic receptor (Homo sapiens), sequence (P07550 whole entry, looked up): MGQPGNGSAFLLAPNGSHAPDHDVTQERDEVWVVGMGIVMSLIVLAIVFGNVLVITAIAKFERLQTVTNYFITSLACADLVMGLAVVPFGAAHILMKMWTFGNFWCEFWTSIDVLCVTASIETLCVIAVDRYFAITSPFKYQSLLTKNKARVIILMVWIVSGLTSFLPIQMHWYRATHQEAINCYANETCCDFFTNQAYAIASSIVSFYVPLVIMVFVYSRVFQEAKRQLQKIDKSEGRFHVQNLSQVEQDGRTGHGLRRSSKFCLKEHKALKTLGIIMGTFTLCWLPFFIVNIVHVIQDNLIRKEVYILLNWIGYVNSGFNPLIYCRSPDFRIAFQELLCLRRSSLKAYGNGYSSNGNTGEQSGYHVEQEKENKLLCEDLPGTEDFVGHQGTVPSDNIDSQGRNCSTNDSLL
# Gonadotropin-releasing hormone receptor (Homo sapiens), sequence (P30968 whole entry, looked up): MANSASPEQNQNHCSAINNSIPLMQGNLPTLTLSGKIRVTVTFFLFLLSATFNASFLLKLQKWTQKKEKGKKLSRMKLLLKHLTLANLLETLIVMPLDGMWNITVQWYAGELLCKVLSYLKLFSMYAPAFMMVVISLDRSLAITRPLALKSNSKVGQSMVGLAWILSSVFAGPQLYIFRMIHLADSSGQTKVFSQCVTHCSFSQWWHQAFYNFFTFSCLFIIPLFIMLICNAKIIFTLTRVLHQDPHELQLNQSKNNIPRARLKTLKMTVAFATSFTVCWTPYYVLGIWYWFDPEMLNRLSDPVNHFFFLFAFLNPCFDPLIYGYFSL
# KiSS-1 receptor (Homo sapiens), sequence (Q969F8 whole entry, looked up): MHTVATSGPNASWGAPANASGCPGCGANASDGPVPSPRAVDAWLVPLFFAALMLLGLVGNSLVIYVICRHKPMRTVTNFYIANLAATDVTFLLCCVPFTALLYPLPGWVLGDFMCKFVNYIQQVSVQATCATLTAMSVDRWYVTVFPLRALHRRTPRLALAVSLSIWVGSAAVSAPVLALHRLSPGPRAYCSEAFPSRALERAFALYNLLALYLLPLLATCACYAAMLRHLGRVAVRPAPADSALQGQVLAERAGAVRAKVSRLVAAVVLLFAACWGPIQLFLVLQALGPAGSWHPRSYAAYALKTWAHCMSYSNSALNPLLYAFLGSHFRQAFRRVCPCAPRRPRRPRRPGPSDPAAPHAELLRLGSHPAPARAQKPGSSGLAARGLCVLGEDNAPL
# 5-hydroxytryptamine receptor 2A (Homo sapiens), sequence (P28223 whole entry, looked up): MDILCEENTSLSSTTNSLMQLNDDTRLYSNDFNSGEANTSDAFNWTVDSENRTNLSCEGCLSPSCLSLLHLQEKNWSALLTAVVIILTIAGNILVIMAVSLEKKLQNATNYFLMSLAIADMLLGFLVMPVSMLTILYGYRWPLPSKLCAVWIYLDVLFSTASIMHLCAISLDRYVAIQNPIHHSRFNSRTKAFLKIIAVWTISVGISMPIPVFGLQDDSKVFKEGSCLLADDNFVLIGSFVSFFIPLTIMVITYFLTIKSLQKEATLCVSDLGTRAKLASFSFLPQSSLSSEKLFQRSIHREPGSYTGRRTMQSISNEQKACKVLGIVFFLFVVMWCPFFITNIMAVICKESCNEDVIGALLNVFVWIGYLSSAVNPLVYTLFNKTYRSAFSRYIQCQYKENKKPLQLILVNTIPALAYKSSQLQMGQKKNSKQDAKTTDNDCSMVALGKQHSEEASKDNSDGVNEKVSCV
SMILES,Potency [1],Potency [2],Potency [3],Potency [4],Potency [5],Potency [6],Potency [7],Potency [8],Potency [9],Potency [10],Potency [11],Potency [12],Potency [13],Potency [14],Potency [15],Potency [16],Potency [17],Potency [18],Potency [19],Potency [20]
NC1=NC(=O)C(c2ccccc2)O1 (configuration not stated),inactive,inactive,inactive,inactive,inactive,inactive,inactive,inactive,inactive,inactive,inactive,inactive,inactive,inactive,,,,,,
C=CCOC(C)=O,inactive,inactive,inactive,inactive,inactive,inactive,,inactive,,,,inactive,inactive,inactive,inactive,inactive,inactive,inactive,inactive,
CCOC(C(=O)OCCN(C)C)(c1ccccc1)c1ccccc1,inactive,inactive,inactive,inactive,inactive,inactive,inactive,inactive,inactive,,inactive,,,inactive,,,inactive,2.31 µM (active),inactive,
CN=CNc1ccc(C)cc1C,inactive,inactive,inactive,inactive,inactive,inactive,inactive,,inactive,inactive,inactive,inactive,inactive,,inactive,inactive,inactive,inactive,inactive,inactive
O=C(CCl)NCO,inactive,inactive,inactive,inactive,inactive,inactive,inactive,inactive,inactive,inactive,inactive,inactive,inactive,inactive,,inactive,inactive,inactive,inactive,
c1ccc2c(c1)[nH]c1cnccc12,inactive,inactive,inactive,inactive,inactive,36.4 µM (active),inactive,inactive,,inactive,inactive,inactive,,inactive,inactive,,inactive,,inactive,inactive
COc1cc(OC)nc(NC(=O)NS(=O)(=O)c2ncccc2OCC(F)(F)F)n1,inactive,inactive,inactive,inactive,inactive,inactive,inactive,,inactive,inactive,inactive,inactive,inactive,inactive,inactive,,,inactive,inactive,inactive
Oc1ccc2c3c1O[C@H]1[C@@H](O)C=C[C@H]4[C@@H](C2)NCC[C@@]341,inactive,inactive,inactive,inactive,inactive,inactive,inactive,inactive,inactive,inactive,inactive,inactive,inactive,inactive,,inactive,inactive,,inactive,inactive
COC(=O)N(OC)c1ccccc1COc1ccn(-c2ccc(Cl)cc2)n1,inactive,inactive,inactive,inactive,inactive,inactive,inactive,inactive,,inactive,61.1 µM (active),inactive,inactive,inactive,inactive,inactive,inactive,,inactive,inactive
CN(CCCC(O)c1cccnc1)N=O (configuration not stated),inactive,inactive,inactive,inactive,inactive,inactive,inactive,,inactive,,inactive,inactive,inactive,inactive,inactive,inactive,inactive,inactive,,inactive
CC(C)CP(=S)(S)CC(C)C,inactive,15.4 µM (active),inactive,inactive,inactive,,inactive,inactive,inactive,inactive,inactive,inactive,inactive,inactive,inactive,inactive,inactive,inactive,inactive,inactive
CC[C@H](C)[C@H]1O[C@]2(C=C[C@@H]1C)C[C@@H]1C[C@@H](C/C=C(\C)[C@@H](O[C@H]3C[C@H](OC)[C@@H](O[C@H]4C[C@H](OC)[C@@H](O)[C@H](C)O4)[C@H](C)O3)[C@@H](C)/C=C/C=C3\CO[C@@H]4[C@H](O)C(C)=C[C@@H](C(=O)O1)[C@]34O)O2,16.1 µM (active),inactive,inactive,inactive,inactive,inactive,inactive,19.1 µM (active),,,,,inactive,,inactive,,,,,inactive
CCCCCCCCCC(=O)O[C@H]1CC[C@H]2[C@@H]3CCC4=CC(=O)CC[C@@H]4[C@H]3CC[C@]12C,inactive,inactive,inactive,inactive,inactive,inactive,,,,inactive,inactive,inactive,inactive,inactive,inactive,inactive,inactive,,inactive,
CN1C2CCC(C)(C)C1CC(OC(=O)C(O)(c1cccs1)c1cccs1)C2 (configuration not stated),inactive,inactive,inactive,inactive,inactive,inactive,inactive,inactive,inactive,inactive,inactive,inactive,inactive,inactive,inactive,inactive,inactive,,,

# — PubChem BioAssay (Tox21)
